Some test systems named below: T-47D breast; BT-549 breast; MDA-MB-435 melanoma; SW-620 colon; MCF7 breast; HCT-116 colon; HCC-2998 colon; KM12 colon.
Common to all, as to test: NCI-60 one-dose screen, 48 h (100 = growth as untreated, 0 = no growth, -100 = all killed)
Holding throughout (settings): 10 µM unless noted

Molecules are shown by their SMILES. This is part of a sample that, as a whole, favours compounds with a hit. Of some 83,000 tested, about 20% had one in any assay.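 Cell lines were cultured in 96-well plates, exposed to a single compound concentration, and assessed for percent growth 48 hours later.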 A number with no mark means an inactive call. Calls of active or inactive are those of the source. Rule for the calls: active = growth percent below 10; inactive = the rest.

As to `CC/C=C\C[C@H](O)C/C=C1/C(=O)C=C[C@@H]1C/C=C\CCCCO`, the growth in the test on T-47D breast is 21.6%; in the test with BT-549 breast, -8.67% (active); in the test on MDA-MB-435 melanoma it was -5.88% (active); with SW-620 colon it was -12.4% (active); with MCF7 breast it was 13.3%; in the test with HCT-116 colon, -64.6% (active). The growth with HCC-2998 colon was 6.24% (active); with KM12 colon, -16.1% (active).
With `Cc1ccc(S(=O)(=O)Oc2cc(OS(=O)(=O)c3ccc(C)cc3)cc(OS(=O)(=O)c3ccc(C)cc3)c2)cc1`, the growth in the test on T-47D breast is 97.8%; in the test on BT-549 breast it was 118%; in the test with MDA-MB-435 melanoma it was 96.2%; in the test on SW-620 colon it was 92.2%; with MCF7 breast, 104%; in the test on HCT-116 colon, 103%. Further, the growth with HCC-2998 colon was 139%; in the test with KM12 colon it was 123%.
`CC1SC(c2ccc(OCc3ccccc3)cc2)N(NC(=O)C(O)(c2ccccc2)c2ccccc2)C1=O` (stereo not given): the growth in the test with T-47D breast is 25.8%; with BT-549 breast it was 92.9%; with MDA-MB-435 melanoma, 57.7%; with SW-620 colon, 69.7%; with MCF7 breast, 35.7%; in the test with HCT-116 colon, 39.6%. Also, the growth in the test on HCC-2998 colon was 79.9%; with KM12 colon, 34.2%.
For the compound `CC(C)(C)n1cc(-c2ccnc(NCCCNS(=O)(=O)c3ccccc3)c2)c(-c2ccccc2)n1`, the growth in the test on T-47D breast is 9.34% (active); in the test on BT-549 breast, 53.4%; with MDA-MB-435 melanoma, 82.1%; in the test with SW-620 colon, 77.1%; in the test with MCF7 breast it was 62%; with HCT-116 colon, 57.5%. The growth was 78.1% in the test on HCC-2998 colon and 71.9% in the test on KM12 colon.
As to `NC(=N\N=C/c1ccccc1[N+](=O)[O-])/C(N)=N\N=C/c1ccccc1[N+](=O)[O-]`, the growth is 104% with T-47D breast; 116% in the test on BT-549 breast; 101% with MDA-MB-435 melanoma; 105% in the test with SW-620 colon; 105% in the test with MCF7 breast; 108% with HCT-116 colon. The growth in the test with HCC-2998 colon was 108%; in the test with KM12 colon, 104%.
For `Cc1nn(-c2ccccc2)c(Oc2ccc(Cl)cc2)c1/C=N\N=c1/sc2ccccc2n1C`, the growth in the test with T-47D breast is 66.4%; in the test with BT-549 breast, 84.1%; with MDA-MB-435 melanoma, 97.2%; with SW-620 colon, 77.8%; in the test on MCF7 breast, 85%; with HCT-116 colon it was 73.2%. In addition, the figures for the growth in the test with HCC-2998 colon and in the test on KM12 colon were 103% and 94.6%, respectively.
Consider `COc1ccc(/C=C/c2c(C(=O)/C=C/c3cccs3)c(C)nc3ccccc23)cc1`, for which the growth is 47.8% in the test with T-47D breast; 94.3% in the test on BT-549 breast; 68.5% in the test with MDA-MB-435 melanoma; 82.5% in the test on SW-620 colon; 53.9% with MCF7 breast; 47.5% in the test with HCT-116 colon. Moreover, the figures for the growth with HCC-2998 colon and in the test with KM12 colon were 85.6% and 78.9%, respectively.
For `O=C1/C(=C/c2ccc(Br)cc2)C=C(c2ccccc2)N1CCc1ccccc1`, the growth is 50.5% in the test with T-47D breast; 74.5% in the test on BT-549 breast; 63.2% in the test with MDA-MB-435 melanoma; 70.2% in the test with SW-620 colon; 55.2% in the test with MCF7 breast; 22.7% in the test on HCT-116 colon. Also, the figures for the growth in the test on HCC-2998 colon and with KM12 colon were 70.1% and 87.9%, respectively.
In the case of `Clc1ccc(-c2c3ccc(=[N+]4CCCCC4)cc-3oc3cc(N4CCCCC4)ccc23)cc1`, the growth with T-47D breast was -75.3% (active); in the test with BT-549 breast it was -93.5% (active); in the test with MDA-MB-435 melanoma it was -59.9% (active); in the test on SW-620 colon, -83.8% (active); with MCF7 breast, -73.9% (active); in the test on HCT-116 colon, -97.3% (active). The growth is -95.6% (active) with HCC-2998 colon and -86.9% (active) in the test with KM12 colon.
For the compound `Cc1cc(Cl)nc(NCc2cc(Nc3ccnc4cc(Cl)ccc34)ccc2F)n1`, the growth in the test with T-47D breast is 25.4%; with BT-549 breast it was 65.5%; in the test with MDA-MB-435 melanoma it was 41.2%; with SW-620 colon, 43.9%; with MCF7 breast, 17.4%; in the test on HCT-116 colon it was 23.7%. Moreover, the growth in the test on HCC-2998 colon is 73.1%; in the test with KM12 colon, 79.9%.
For the compound `COC(=O)[C@]12CC[C@@H](C)[C@H](C)[C@@H]1C1=CC[C@@H]3[C@@]4(C)C(C=O)=C[C@@](C)(COS(C)(=O)=O)[C@@H]4C(=O)C[C@@]3(C)[C@]1(C)CC2`, the growth is 33% in the test on T-47D breast; 42.9% in the test on BT-549 breast; 62.3% in the test on MDA-MB-435 melanoma; 35.9% in the test on SW-620 colon; 18.3% in the test on MCF7 breast; 5.35% (active) with HCT-116 colon. For the same compound, the results for the growth with HCC-2998 colon and in the test on KM12 colon were 43.4% and 23.1%, respectively.
With `COc1ccc(-c2nc3sccn3c2-c2cc(-c3cc(OC)c(OC)c(OC)c3)on2)cc1`, the growth was 51.9% with T-47D breast; 98.6% with BT-549 breast; 102% in the test on MDA-MB-435 melanoma; 105% in the test with SW-620 colon; 88.5% with MCF7 breast; 85.5% with HCT-116 colon. In addition, the results for the growth with HCC-2998 colon and in the test with KM12 colon were 98.2% and 90.5%, respectively.
In the case of `O=C(Cc1ccc(F)c(F)c1)Nc1cc(C2(C(F)(F)F)CC2)nn1Cc1ccccc1`, the growth in the test on T-47D breast is -8.37% (active); in the test on BT-549 breast, 14.9%; in the test on MDA-MB-435 melanoma, 0.174% (active); with SW-620 colon, 11.5%; in the test with MCF7 breast, -7.28% (active); with HCT-116 colon, 6.07% (active). Moreover, the growth in the test with HCC-2998 colon was 17.2%; with KM12 colon, 1.89% (active).
On to `COc1cccc(-c2nn(-c3ccccc3)cc2-c2ccnc(NCCNC(=O)c3ccccc3)c2)c1`, for which the growth in the test on T-47D breast was 19.4%; in the test on BT-549 breast, 38.4%; with MDA-MB-435 melanoma, 65.4%; in the test with SW-620 colon, 77.2%; in the test with MCF7 breast it was 62.5%; with HCT-116 colon it was 44.3%. Also, the growth with HCC-2998 colon was 71.2%; with KM12 colon, 57.3%.
`O=S(=O)(Nc1cccc(Cl)c1)c1ccc(-c2cnc(C3CC3)o2)cc1`: the growth with T-47D breast is 25%; in the test with BT-549 breast, 26.6%; in the test on MDA-MB-435 melanoma it was -21.5% (active); in the test with SW-620 colon, 11.3%; in the test with MCF7 breast, 14.2%; in the test on HCT-116 colon, 15.3%. Also, the growth in the test with HCC-2998 colon was 46.3%; in the test with KM12 colon, 20.8%.

These data come from PubChem BioAssay (NCI).
